Laboratory results: PubChem BioAssay AID1159580 (chemical genetic matrix, 2015)
About 2,000 (36%) of roughly 5,500 compounds were called active. Inconclusive results (about 18%) are left out. Some of the results follow. A number with no mark means an inactive call. No stated cut-off is given here; in the data, active means normalized growth mostly below about 0.91 (no sharp cut-off); inconclusive means no clear call, values can overlap the other calls; inactive means mostly above about 0.92.

Assay: chemical genetic growth profiling, strain panel (AID 1159580);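 further: tested at 20 µM; growth read once vehicle control cultures reached saturation at 30 °C; 1 = growth at the plate median or of vehicle wells; lower values mean less growth of the strain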
Details: S. cerevisiae deletion strains, growth OD
[1] = locus YAR019C, strain CDC15, hits give low values
[2] = locus YBL105C, strain PKC1, hits give low values
[3] = locus YBR135W, strain CKS1, hits give low values
[4] = locus YBR136W, strain MEC1, hits give low values
[5] = locus YBR160W, strain CDC28, hits give low values
[6] = locus YDL017W, strain CDC7, hits give low values
[7] = locus YDL028C, strain MPS1, hits give low values
[8] = locus YDL101C, strain DUN1, hits give low values
[9] = locus YDL108W, strain KIN28, hits give low values
[10] = locus YDL132W, strain cdc53, hits give low values
[11] = locus YDL214C, strain PRR2, hits give low values
[12] = locus YDR052C, strain DBF4, hits give low values
[13] = locus YDR054C, strain cdc34, hits give low values
[14] = locus YDR226W, strain ADK1, hits give low values
[15] = locus YDR477W, strain SNF1, hits give low values
[16] = locus YER123W, strain YCK3, hits give low values
[17] = locus YER133W, strain GLC7, hits give low values
[18] = locus YFL009W, strain cdc4, hits give low values
[19] = locus YFL029C, strain CAK1, hits give low values
[20] = locus YFR003C, strain YPI1, hits give low values
[21] = locus YFR019W, strain FAB1, hits give low values
[22] = locus YGR040W, strain KSS1, hits give low values
[23] = locus YGR052W, strain FMP48, hits give low values
[24] = locus YGR092W, strain DBF2, hits give low values
[25] = locus YHR030C, strain SLT2, hits give low values
[26] = locus YHR079C, strain IRE1, hits give low values
[27] = locus YHR082C, strain KSP1, hits give low values
[28] = locus YHR205W, strain SCH9, hits give low values
[29] = locus YIL147C, strain SLN1, hits give low values
[30] = locus YJL095W, strain BCK1, hits give low values
[31] = locus YJL128C, strain PBS2, hits give low values
[32] = locus YJL157C, strain FAR1, hits give low values
[33] = locus YJR016C, strain ILV3, hits give low values
[34] = locus YJR066W, strain TOR1 (second series), hits give low values
[35] = locus YJR066W, strain TOR1, hits give low values
[36] = locus YKL048C, strain ELM1, hits give low values
[37] = locus YKL067W, strain YNK1, hits give low values
[38] = locus YKL101W, strain HSL1, hits give low values
[39] = locus YKL193C, strain SDS22, hits give low values
[40] = locus YKL203C, strain TOR2, hits give low values
[41] = locus YLR113W, strain HOG1, hits give low values
[42] = locus YLR133W, strain CKI1, hits give low values
[43] = locus YLR403W, strain SFP1, hits give low values
[44] = locus YML070W, strain DAK1, hits give low values
[45] = locus YMR001C, strain CDC5, hits give low values
[46] = locus YMR205C, strain PFK2 (second series), hits give low values
[47] = locus YMR277W, strain FCP1, hits give low values
[48] = locus YNL006W, strain LST8, hits give low values
[49] = locus YNL020C, strain ARK1, hits give low values
[50] = locus YNL161W, strain CBK1, hits give low values
[51] = locus YNL183C, strain NPR1, hits give low values
[52] = locus YNL207W, strain RIO2, hits give low values
[53] = locus YNL222W, strain SSU72, hits give low values
[54] = locus YNL307C, strain MCK1 (second series), hits give low values
[55] = locus YOL078W, strain AVO1, hits give low values
[56] = locus YOL136C, strain PFK27, hits give low values
[57] = locus YOR061W, strain CKA2, hits give low values
[58] = locus YOR119C, strain RIO1, hits give low values
[59] = locus YOR231W, strain MKK1, hits give low values
[60] = locus YOR329C, strain SCD5, hits give low values
[61] = locus YPL031C, strain PHO85, hits give low values
[62] = locus YPL153C, strain RAD53, hits give low values
[63] = locus YPL204W, strain HRR25, hits give low values
[64] = locus YPL209C, strain IPL1, hits give low values
[65] = locus YPL256C, strain CLN2, hits give low values
[66] = locus YPR025C, strain CCL1, hits give low values
[67] = locus YPR111W, strain DBF20, hits give low values
[68] = strain NNK1, hits give low values
[69] = strain TSCII, hits give low values

## CC1C/C(=N/Nc2ccc(Br)cc2)c2cc(Cl)ccc2S1 (stereo not given)
[1]
  normalized growth: 0.535 (active)
[2]
  normalized growth: 0.485 (active)
[3]
  normalized growth: 0.429 (active)
[4]
  normalized growth: 0.497 (active)
[5]
  normalized growth: 0.58 (active)
[6]
  normalized growth: 0.525 (active)
[7]
  normalized growth: 0.396 (active)
[8]
  normalized growth: 0.458 (active)
[9]
  normalized growth: 0.598 (active)
[10]
  normalized growth: 0.546 (active)
[11]
  normalized growth: 0.161 (active)
[12]
  normalized growth: 0.703 (active)
[13]
  normalized growth: 0.333 (active)
[14]
  normalized growth: 0.931
[15]
  normalized growth: 0.146 (active)
[16]
  normalized growth: 0.166 (active)
[17]
  normalized growth: 0.213 (active)
[18]
  normalized growth: 0.434 (active)
[19]
  normalized growth: 0.404 (active)
[20]
  normalized growth: 0.433 (active)
[21]
  normalized growth: 0.124 (active)
[22]
  normalized growth: 0.187 (active)
[23]
  normalized growth: 0.215 (active)
[24]
  normalized growth: 0.125 (active)
[25]
  normalized growth: 0.193 (active)
[26]
  normalized growth: 0.192 (active)
[27]
  normalized growth: 0.277 (active)
[28]
  normalized growth: 0.0907 (active)
[29]
  normalized growth: 0.409 (active)
[30]
  normalized growth: 0.15 (active)
[31]
  normalized growth: 0.318 (active)
[32]
  normalized growth: 0.168 (active)
[33]
  normalized growth: 0.343 (active)
[34]
  normalized growth: 0.117 (active)
[35]
  normalized growth: 0.224 (active)
[36]
  normalized growth: 0.198 (active)
[37]
  normalized growth: 0.185 (active)
[38]
  normalized growth: 0.187 (active)
[39]
  normalized growth: 0.498 (active)
[40]
  normalized growth: 0.182 (active)
[41]
  normalized growth: 0.235 (active)
[42]
  normalized growth: 0.128 (active)
[43]
  normalized growth: 0.0605 (active)
[44]
  normalized growth: 0.151 (active)
[45]
  normalized growth: 0.644 (active)
[46]
  normalized growth: 0.163 (active)
[47]
  normalized growth: 0.519 (active)
[48]
  normalized growth: 0.265 (active)
[49]
  normalized growth: 0.141 (active)
[50]
  normalized growth: 0.383 (active)
[51]
  normalized growth: 0.194 (active)
[52]
  normalized growth: 0.624 (active)
[53]
  normalized growth: 0.369 (active)
[54]
  normalized growth: 0.114 (active)
[55]
  normalized growth: 0.529 (active)
[56]
  normalized growth: 0.158 (active)
[57]
  normalized growth: 0.12 (active)
[58]
  normalized growth: 0.158 (active)
[59]
  normalized growth: 0.187 (active)
[60]
  normalized growth: 0.303 (active)
[61]
  normalized growth: 0.147 (active)
[62]
  normalized growth: 0.126 (active)
[63]
  normalized growth: 0.131 (active)
[64]
  normalized growth: 0.385 (active)
[65]
  normalized growth: 0.208 (active)
[66]
  normalized growth: 0.41 (active)
[67]
  normalized growth: 0.9
[68]
  normalized growth: 0.545 (active)
[69]
  normalized growth: 0.644 (active)

## CC1C/C(=N/Nc2ccc(Br)cc2)c2cc(Cl)ccc2S1(=O)=O (stereo not given)
[1]
  normalized growth: 1.01
[2]
  normalized growth: 0.996
[3]
  normalized growth: 0.989
[4]
  normalized growth: 0.999
[5]
  normalized growth: 0.995
[6]
  normalized growth: 0.997
[7]
  normalized growth: 1
[8]
  normalized growth: 0.988
[9]
  normalized growth: 0.992
[10]
  normalized growth: 0.986
[11]
  normalized growth: 0.888
[12]
  normalized growth: 0.998
[13]
  normalized growth: 1
[14]
  normalized growth: 0.986
[15]
  normalized growth: 0.895
[16]
  normalized growth: 0.82
[17]
  normalized growth: 0.895
[18]
  normalized growth: 0.991
[19]
  normalized growth: 0.992
[20]
  normalized growth: 0.998
[21]
  normalized growth: 0.732 (active)
Locus YFR028C, strain CDC14, hits give low values
  normalized growth: 0.991
[22]
  normalized growth: 0.893
[23]
  normalized growth: 0.93
[24]
  normalized growth: 0.397 (active)
[25]
  normalized growth: 0.462 (active)
[26]
  normalized growth: 0.647
[27]
  normalized growth: 0.793
[28]
  normalized growth: 0.728
[29]
  normalized growth: 1
[30]
  normalized growth: 0.8
[31]
  normalized growth: 1
[32]
  normalized growth: 0.801
[33]
  normalized growth: 0.99
[34]
  normalized growth: 0.783
[35]
  normalized growth: 0.804
[36]
  normalized growth: 0.906
[37]
  normalized growth: 0.911
[38]
  normalized growth: 0.9
[39]
  normalized growth: 0.98
[40]
  normalized growth: 0.92
[41]
  normalized growth: 0.885
[42]
  normalized growth: 0.848
[43]
  normalized growth: 0.763
[44]
  normalized growth: 0.841
[45]
  normalized growth: 0.995
[46]
  normalized growth: 0.903
[47]
  normalized growth: 0.982
[48]
  normalized growth: 0.984
[49]
  normalized growth: 0.837
[50]
  normalized growth: 0.987
[51]
  normalized growth: 0.908
[52]
  normalized growth: 0.992
[53]
  normalized growth: 0.986
[54]
  normalized growth: 0.667
[55]
  normalized growth: 0.99
[56]
  normalized growth: 0.8
[57]
  normalized growth: 0.507 (active)
[58]
  normalized growth: 0.839
[59]
  normalized growth: 0.879
[60]
  normalized growth: 0.998
[61]
  normalized growth: 0.868
[62]
  normalized growth: 0.854
[63]
  normalized growth: 0.855
[64]
  normalized growth: 0.988
[65]
  normalized growth: 0.879
[66]
  normalized growth: 0.995
Locus YPR106W, strain ISR1, hits give low values
  normalized growth: 0.998
[67]
  normalized growth: 0.992
[68]
  normalized growth: 0.994
[69]
  normalized growth: 0.994
